Data published in PubChem BioAssay (NCATS).
Records with an inconclusive call do not appear. Calls of active or inactive are those of the source. Calls come from the whole dose curve; as a rule, active = well fitted cell-killing curve with a large enough effect; inconclusive = small, poorly fitted or top-dose-only effect, or effect the other way; inactive = flat fitted curve, though single readings scatter.

Key:
Assay in all cases: Primary qHTS to identify gynecologic anti-cancer compounds using libraries of approved drugs and bioactive compounds (AID 1345084); note: nearly all actives have a fitted effect of over 55% in size
C33A = details: Gynecologic cancer cell panel viability, ATPlite luminescence, 48 h; series mostly up to 57.5 µM
Summary of the method: (§1)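 Measured: luminescence after ATPlite addition (15 min, RT). Exposure: 48 h, 37 C, 5% CO2.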

CAOV3 = details: Gynecologic cancer cell panel viability, ATPlite luminescence, 48 h; series mostly up to 57.5 µM
Summary of the method: as §1

CASKI = details: Gynecologic cancer cell panel viability, ATPlite luminescence, 48 h; series mostly up to 57.5 µM
Summary of the method: as §1

Es-2 = details: Gynecologic cancer cell panel viability, ATPlite luminescence, 48 h; series mostly up to 57.5 µM
Summary of the method: as §1

HeLa = details: Gynecologic cancer cell panel viability, ATPlite luminescence, 48 h; series mostly up to 57.5 µM
Summary of the method: as §1

Hek293T = details: Gynecologic cancer cell panel viability, ATPlite luminescence, 48 h, control line for the selectivity index; series mostly up to 57.5 µM
Summary of the method: as §1

JEG-3 = details: Gynecologic cancer cell panel viability, ATPlite luminescence, 48 h; series mostly up to 57.5 µM
Summary of the method: as §1

OV90 = details: Gynecologic cancer cell panel viability, ATPlite luminescence, 48 h; series mostly up to 57.5 µM
Summary of the method: as §1

PA-1 = details: Gynecologic cancer cell panel viability, ATPlite luminescence, 48 h; series mostly up to 57.5 µM
Summary of the method: as §1

Tov-21-G = details: Gynecologic cancer cell panel viability, ATPlite luminescence, 48 h; series mostly up to 57.5 µM
Summary of the method: as §1

Tov112D = details: Gynecologic cancer cell panel viability, ATPlite luminescence, 48 h; series mostly up to 57.5 µM
Summary of the method: as §1

Measured: Potency

C[C@@H]1C[C@H]2OC(=O)[C@@]3(C)CCC[C@](C)(C23)[C@@]1(O)CCC1=CC(=O)OC1O (stereo partly specified)
inactive: all assays above

COc1cc(C2CC(=O)Nc3c2cc(Br)c2ccccc32)cc(OC)c1OC (stereo unspecified)
inactive: all assays above

O=C(/C=C/c1ccccc1)OC[C@H]1O[C@@H](OC(=O)c2cc(O)c(O)c(O)c2)[C@H](O)[C@@H](O)[C@@H]1O
inactive: all assays above

C[C@@H]1[C@H]2[C@H](O[C@@H]3O[C@H](CO)[C@@H](O)[C@H](O)[C@H]3O)OC=C(C(=O)O)[C@H]2C[C@@H]1OC(=O)/C=C/c1ccc(O)cc1
inactive: all assays above

C[C@]1(C2CCCC2)Cc2cc(OCC(=O)O)c(Cl)c(Cl)c2C1=O
inactive: all assays above

CC1CCC23COC(=O)C2=CC(O)CC3C1(C)CCc1ccoc1 (stereo unspecified)
inactive: all assays above

C=C1C(OC(C)=O)[C@@]23CCC4[C@](C)(C(=O)O)CCC[C@@]4(C)[C@]2(O)CC[C@H]1C3 (stereo partly specified)
inactive: all assays above

COc1cc(C[C@@]2(O)CO[C@@H](c3ccc(O[C@@H]4O[C@H](CO)[C@@H](O)[C@H](O)[C@H]4O)c(OC)c3)[C@H]2CO)ccc1O
inactive: all assays above

C=C[C@H]1[C@H](O[C@@H]2O[C@H](CO)[C@@H](O)[C@H](O)[C@H]2O)OC=C2C(=O)N3Cc4c([nH]c5ccccc5c4=O)[C@@H]3C[C@H]21
inactive: all assays above

Cc1ccc(-c2c(-c3nn(C)c4ncnc(N5CCC(N6CCCCC6)C5)c34)cnn2C)cc1 (stereo unspecified)
inactive: all assays above

COc1ccccc1Oc1c(NS(=O)(=O)c2ccc(C)cn2)nc(-c2ccncc2)nc1OC
inactive: all assays above

CC1CCC2(NC1)OC1C(O)C3C4CCC5CC(O[C@@H]6O[C@H](CO)[C@@H](O)[C@H](O)[C@H]6O[C@@H]6O[C@@H](C)[C@H](O)[C@@H](O)[C@H]6O)CCC5(C)C4CCC3(C)C1C2C (stereo partly specified)
inactive: all assays above

COc1ccccc1N1CCN(CCCCNC(=O)c2ccc(-c3cscn3)cc2)CC1
inactive: all assays above

Cc1c(Cc2ccc3ccccc3n2)c2cc(F)ccc2n1CC(=O)O
inactive: all assays above

CC1=C[C@H](O)[C@H]2C(C)(C)CCC[C@]2(C)[C@@]1(O)CO
inactive: all assays above

COc1cc(CO)cc(OC)c1O[C@@H]1O[C@H](CO)[C@@H](O)[C@H](O)[C@H]1O
inactive: all assays above
